# Data taken from ChEMBL document CHEMBL3988442, “University of Dundee, Small-Polar-MMV Screening Library” (2021).
# The whole screen tested about 66,000 compounds, of which about 960 (1.5%) showed an effect of 50% or more. The sample as a whole holds a higher share of strong results than the screen did.
# Test system: Trypanosoma brucei
# Experiment: Trypanosoma brucei 72 hour study
# Assay type: functional, organism-based
# Parameters: scale not given: in the data most compounds retested in dose-response had high values
compound,measurement,setting,value
COc1cc(C(=O)NCC2(N(C)C)CCN(C)CC2)c2ccccc2n1,Percent Effect,"30.3 µM, […]",-18.58%
COc1ccc2c(ccn2CCCN)c1.O=C(O)C(=O)O,Percent Effect,"30 µM, 30.03 µM",0.08661%
CC(C)Nc1oc(-c2ccc(S(=O)(=O)N(C)C)o2)nc1C#N,Percent Effect,"30 µM, 30.03 µM",-8.182%
O=C(Cc1ccsc1)NCC1OCCc2cn(CC3CC3)nc21 (configuration not stated),Percent Effect,"30 µM, 30.03 µM",10.27%
Cc1csc2c(N3CCNC(C(=O)NCc4cccnc4)C3)ncnc12 (configuration not stated),Percent Effect,"30 µM, 30.03 µM",-5.987%
CSc1ccc(-c2nc(CN3CCC(C(N)=O)CC3)c(C)o2)cc1,Percent Effect,"30 µM, 30.03 µM",22.66%
Cn1ccc2c(C(=O)N3CCC(C(N)=O)CC3)cccc21,Percent Effect,"30 µM, 30.03 µM",51.42%
Cc1nc(N)c2ccc(C3CCCCN3)nc2n1.Cl (configuration not stated),Percent Effect,"30.3 µM, […]",-17.89%
CC(C)N1CCO[C@@H]2CN(C(=O)Cc3cccs3)CC[C@@H]2C1.O=C(O)C(F)(F)F,Percent Effect,"30.3 µM, […]",-84.63%
c1ccc(-c2nc3c(c(NCc4n[nH]c5c4CCC5)n2)CCNC3)cc1,Percent Effect,"30 µM, 30.03 µM",50.77%
Cc1cccc(OCC2CCCN(C(=O)CN(C)C3CCNCC3)C2)c1 (configuration not stated),Percent Effect,"30 µM, 30.03 µM",6.222%
Cc1nsc(C(=O)NCCCc2ccccc2)n1,Percent Effect,"30 µM, 30.03 µM",-6.915%
CCc1ccc(CN2Cc3nccn3CC(CN3CCOCC3)C2)o1.O=C(O)C(F)(F)F.O=C(O)C(F)(F)F.O=C(O)C(F)(F)F (configuration not stated),Percent Effect,"30 µM, 30.03 µM",29.13%
Cc1ccsc1C(=O)N1CCC2(CC(N(C)c3ccncn3)C2)C1 (configuration not stated),Percent Effect,"30.3 µM, […]",-9.037%
O=C(Nc1ccc(F)cc1)N1C[C@H]2C[C@H](C(=O)N3CCCC3)[C@@H](C1)O2,Percent Effect,"30.3 µM, […]",-4.677%
CCc1c(C)nc(-n2nc(-c3cccs3)cc2N)[nH]c1=O,Percent Effect,"30 µM, 30.03 µM",63.75%
Cc1nc(-n2nc(-c3cccs3)cc2N)[nH]c(=O)c1C,Percent Effect,"30 µM, 30.03 µM",6.214%
Cc1cc(=O)[nH]c(-n2nc(-c3cccs3)cc2N)n1,Percent Effect,"30 µM, 30.03 µM",-18.7%
Nc1c(N2CCOCC2)ncnc1N1CCOCC1,Percent Effect,"30.3 µM, […]",-8.78%
same,Percent Effect,"10 mM, 10 mM as filed; unlikely as a test dose",-35.44%
CCN1CC2(CC1=O)CN(Cc1ccco1)CCN(C(=O)C(C)C)C2.O=C(O)C(F)(F)F (configuration not stated),Percent Effect,"30 µM, 30.03 µM",0.2286%
Cc1ccc(CN(CCCn2ccnc2)Cc2c(F)cccc2F)s1.O=C(O)CC(O)(CC(=O)O)C(=O)O,Percent Effect,"30.3 µM, […]",-13.01%
CN(Cc1ccncc1)Cc1cnn(-c2ccc(F)cc2)c1,Percent Effect,"30 µM, 30.03 µM",-38.94%
O=C(Cc1c(F)cccc1Cl)Nc1cc(N2CCCC2)ncn1,Percent Effect,"30 µM, 30.03 µM",-1.859%
O=C(Cc1ccccc1Cl)Nc1cc(N2CCCC2)ncn1,Percent Effect,"30 µM, 30.03 µM",-11.61%
O=C(Cc1c(F)cccc1Cl)Nc1cc(N2CCOCC2)ncn1,Percent Effect,"30 µM, 30.03 µM",100.3%
COc1ccc(C(=O)N2CCC(Oc3cccc(C)c3)(C(=O)O)CC2)o1,Percent Effect,"30 µM, 30.03 µM",-24.59%
O=C(Cc1ccc(Cl)cc1)N1CCC(O)(C(F)(F)F)C1 (configuration not stated),Percent Effect,"30.3 µM, […]",-19.5%
O=C(c1ccc(COc2ccc(Cl)cc2)o1)N1N=CCC1(O)C(F)(F)F (configuration not stated),Percent Effect,"30.3 µM, […]",99.58%
COCc1ccc(C(=O)N2CCC(Oc3ccccc3)(C(=O)O)CC2)o1,Percent Effect,"30 µM, 30.03 µM",-16.4%
Cc1cccc(OCc2ccc(C(=O)N3N=CCC3(O)C(F)(F)F)o2)c1 (configuration not stated),Percent Effect,"30.3 µM, […]",67.46%
O=C(c1ccc(COc2ccccc2Cl)o1)N1N=CCC1(O)C(F)(F)F (configuration not stated),Percent Effect,"30.3 µM, […]",31%
COc1c(CNCc2ccc(C(=O)N(C)C(C)C)cc2)c(C)nn1C,Percent Effect,10 µM,-22.99%
Cc1c(CNCc2nn(-c3ccccc3)c3c2CCC3)cc(C#N)n1C,Percent Effect,"30 µM, 30.03 µM",-10.92%
Cc1noc(C)c1CNCc1nn(-c2ccccc2)c2c1CCC2,Percent Effect,"30 µM, 30.03 µM",-40.9%
COc1ccccc1CNCc1nn(-c2ccccc2)c2c1CCC2,Percent Effect,"30 µM, 30.03 µM",105.2%
Cc1cncc(C(=O)N2CCO[C@H]3[C@H](OCCN(C)C)CC[C@@H]32)c1.O=C(O)C(F)(F)F.O=C(O)C(F)(F)F,Percent Effect,"30.3 µM, […]",-21.9%
Cc1n[nH]c(C)c1C1COCCN1C(=O)c1cc(F)ccc1F (configuration not stated),Percent Effect,"30.3 µM, […]",-0.3197%
CNC(=O)CN1CC[C@H]2CN(C(=O)c3cccn3C)C[C@H]2C1.O=C(O)C(F)(F)F,Percent Effect,"30.3 µM, […]",-42.42%
N[C@@H]1CCN(Cc2cc(-c3ccccc3OC(F)(F)F)no2)C[C@H]1O,Percent Effect,"30 µM, 30.03 µM",-20.57%
NC1CCCCN(Cc2cc(-c3ccccc3OC(F)(F)F)no2)C1 (configuration not stated),Percent Effect,"30 µM, 30.03 µM",101.5%
OC1COCCN(Cc2cc(-c3ccccc3OC(F)(F)F)no2)C1 (configuration not stated),Percent Effect,"30 µM, 30.03 µM",-31.26%
O=C(O)C(F)(F)F.O=C(O)C(F)(F)F.c1ccc(OCc2nnc3n2CCN(CC2CC2)C3)nc1,Percent Effect,"30 µM, 30.03 µM",16.25%
CC(C)Oc1ncccc1CNC(=O)N1CCC1,Percent Effect,"30.3 µM, […]",-18.33%
COc1ccc(C)cc1C(C)NS(=O)(=O)c1ccc2c(c1)CCC(=O)N2 (configuration not stated),Percent Effect,"30 µM, 30.03 µM",-36.95%
COc1ccc(C)cc1CCNS(=O)(=O)c1ccc2c(c1)CCC(=O)N2,Percent Effect,"30 µM, 30.03 µM",-47.2%
COc1ccc(C(C)NS(=O)(=O)c2ccc3c(c2)CCC(=O)N3)cc1F (configuration not stated),Percent Effect,"30 µM, 30.03 µM",95.9%
